Experimental findings from PubChem BioAssay (NCATS) are described below.

Inconclusive results are not listed. Active and inactive are the calls of the source. The call rests on the fitted dose curve; in most records, active means well fitted inhibition curve with a large enough effect; inconclusive means small, poorly fitted or top-dose-only effect; inactive means flat fitted curve, though single readings scatter.

The target of this assay is Tyrosine-protein phosphatase non-receptor type substrate 1 (Homo sapiens) + Leukocyte surface antigen CD47 (Homo sapiens) (UniProt P78324+Q08722). Put plainly: CD47-SIRPalpha protein protein interaction - Alpha assay qHTS validation (AID 1347059).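 Further: bead proximity luminescence from CD47 binding SIRPalpha after compound preincubation with SIRPalpha.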 As to conditions: AlphaScreen CD47-His/biotin-SIRPalpha binding, LOPAC; series mostly up to 38.3 µM; activity change, negative = inhibition: at the top concentration. The text has this: SIRPalpha is a myeloid cell expressed immunomodulatory receptor that binds the tumor expressed immune checkpoint CD47. Therapeutic disruption of this interaction leads to immune-mediated tumor rejection. This assay was used to quantitate CD47-SIRPalpha binding biochemically and evaluate chemical libraries for novel CD47-SIRPalpha inhibitors. To recapitulate the biological interaction of CD47 and SIRPalpha, we designed expression constructs to produce their recombinant, soluble, extracellular interaction domains. CD47 was produced with an N-terminal 6His tag. SIRPalpha was produced with an N-terminal Avi-Tag for site-specific biotin incorporation. The CD47-SIRPalpha interaction was measured by AlphaScreen using affinity tag linked reagents (Ni-NTA acceptor bead and streptavidin donor bead). SIRPalpha without biotin incorporation was used as a positive control inhibitor.
Tyrosine-protein phosphatase non-receptor type substrate 1 (Homo sapiens) + Leukocyte surface antigen CD47 (Homo sapiens), sequence (P78324 whole entry, looked up): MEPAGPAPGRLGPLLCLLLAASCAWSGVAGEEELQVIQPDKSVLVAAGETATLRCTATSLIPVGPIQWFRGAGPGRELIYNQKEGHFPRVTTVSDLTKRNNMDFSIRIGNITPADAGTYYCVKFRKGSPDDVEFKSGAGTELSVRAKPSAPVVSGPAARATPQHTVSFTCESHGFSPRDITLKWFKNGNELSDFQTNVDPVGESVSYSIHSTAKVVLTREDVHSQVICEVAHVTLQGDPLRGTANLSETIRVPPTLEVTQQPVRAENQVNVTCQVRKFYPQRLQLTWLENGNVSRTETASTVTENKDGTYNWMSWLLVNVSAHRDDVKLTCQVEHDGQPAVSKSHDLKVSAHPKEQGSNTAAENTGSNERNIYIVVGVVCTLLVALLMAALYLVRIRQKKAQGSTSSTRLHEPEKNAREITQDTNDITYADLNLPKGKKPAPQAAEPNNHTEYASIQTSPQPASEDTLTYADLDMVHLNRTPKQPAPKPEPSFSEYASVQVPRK
Tyrosine-protein phosphatase non-receptor type substrate 1 (Homo sapiens) + Leukocyte surface antigen CD47 (Homo sapiens), sequence (Q08722 whole entry, looked up): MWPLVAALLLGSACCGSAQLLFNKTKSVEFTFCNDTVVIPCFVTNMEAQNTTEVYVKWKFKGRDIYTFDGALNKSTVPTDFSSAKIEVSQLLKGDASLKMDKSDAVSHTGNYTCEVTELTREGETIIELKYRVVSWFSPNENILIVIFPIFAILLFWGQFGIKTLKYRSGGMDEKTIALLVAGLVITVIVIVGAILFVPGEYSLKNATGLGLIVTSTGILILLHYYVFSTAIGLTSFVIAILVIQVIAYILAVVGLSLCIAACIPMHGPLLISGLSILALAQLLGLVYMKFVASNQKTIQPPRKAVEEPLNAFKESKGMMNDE
PROTOCOL TABLE (as described by Miller, T. et al. 2019)
SEQUENCE No. (e.g., 1, 2, 3, etc.); […] (e.g., Cells, Incubation, Reagent, etc.); VALUE and DESCRIPTION.
1a. Reagent. 2 uL SIRPalpha-biotin (25 nM) added to respective wells in Assay buffer; white/solid bottom high base, med bind 1536-well plates (Greiner 789075)
1b. Reagent. 2 uL Assay buffer negative control for background fluorescence
2. Reagent. 23 nL library compounds (7-pt, 1:4 intraplate titration series) or DMSO control transferred by Pin Tool
3. Centrifuge. Centrifuge plate for 30 s at 1000 RPM
4. Incubation.#Incubate reagents at room temperature for 30 min, protected from light
5. Reagent. 2 uL CD47-His (12.5 nM) in Assay buffer
6. Centrifuge. Centrifuge plate for 30 s at 1000 RPM
7. Incubation.#Incubate reagents at room temperature for 30 min, protected from light
8. Reagent. 1 uL Ni-NTA beads (10 ug/mL) added to respective wells
9. Reagent. 1 uL SAV beads (10 ug/mL) added to respective wells
10. Centrifuge. Centrifuge plate for 30 s at 1000 RPM
11. Incubation. Incubate reagents at room temperature for 30 min, protected from light
12. Detector. Measure AlphaScree n on EnVision (1536A1 aperture)
Where possible, perform Donor bead dilution and addition away from direct sunlight or with bright overhead lights turned off (<100 lux, similar to hallway lighting). Lighting should still be bright enough to allow accurate pipetting.
1. Assay buffer composition.#Phosphate buffered saline (PBS; 10 mM Phosphate, 137 mM NaCl, and 2.7 mM KCl; pH 7.4), 0.05% IGEPAL CA-630
2. 23nL of […] library compounds (7 plates) or DMSO vehicle control transferred to 9 Greiner white/solid bottom high base, TC plates in 7 interplate 1:5 titrations (see Yasgar, A. et al. 2008) with Pintool. Two of the 9 plates are DMSO-only in compound field at beginning and end of compound library-treated plates.
12. Aperture = 1536 plate HTS AlphaScreen; plate-detector distance = 0; Total measurement time = 240; Ex. time = 80 ms (33%); Afterglow CT1 corr. factor = 0; Glow CT2 corr. factor = 0; Bleach CT3 corr. factor = 0; Ref. signal= 417733; Ref. AD gain = 2
As to `CNC(=O)Oc1ccc2c(c1)[C@]1(C)CCN(C)[C@@H]1N2C`, the “activity change, negative = inhibition” value is 0.108% (inactive). For the molecule `N=c1c[n+](N2CCOCC2)[n-]o1`, the “activity change, negative = inhibition” value was -1.29% (inactive).

Consider `O=C1N=C(O)CN1/N=C/c1ccc(-c2ccc([N+](=O)[O-])cc2)o1`, for which the “activity change, negative = inhibition” value is 1.05% (inactive).

Consider `CN1CCN(C2Cc3ccccc3Sc3ccc(Cl)cc32)CC1` (stereo not given), for which the “activity change, negative = inhibition” value is -17.5% (inactive). Regarding `CC[C@H]1CN2CCc3cc(OC)c(OC)cc3[C@@H]2C[C@@H]1C[C@H]1NCCc2cc(OC)c(OC)cc21`, the “activity change, negative = inhibition” value was -3.34% (inactive).

Take `CC(CN1c2ccccc2Sc2ccccc21)N(C)C` (stereo not given): the “activity change, negative = inhibition” value is -21.3% (inactive). Consider `CCCCc1ncc(/C=C(\Cc2cccs2)C(=O)O)n1Cc1ccc(C(=O)O)cc1`, for which the “activity change, negative = inhibition” value was 1.04% (inactive). As for `CC1=C(/C=C/C(C)=C/C=C/C(C)=C/C(=O)O)C(C)(C)CCC1`, the “activity change, negative = inhibition” value is 2.36% (inactive). `CC(C)NC[C@H](O)c1ccc(O)c(O)c1`: the outcome was inactive.

Turning to `NC1[C@H]2CN(c3nc4c(cc3F)c(=O)c(C(=O)O)cn4-c3ccc(F)cc3F)C[C@@H]12` (stereo not given in full), the “activity change, negative = inhibition” value is 0.0445% (inactive).

Turning to `CN1CCC[C@@H]1Cc1c[nH]c2ccc(CCS(=O)(=O)c3ccccc3)cc12`, the “activity change, negative = inhibition” value is 0% (inactive). Turning to `C[C@H](NC(CCc1ccccc1)C(=O)O)C(=O)N1CCC[C@H]1C(=O)O` (stereo not given in full), the “activity change, negative = inhibition” value is -4.49% (inactive). As to `Cc1c(O)cccc1C(=O)N[C@@H](CSc1ccccc1)[C@H](O)CN1C[C@H]2CCCC[C@H]2C[C@H]1C(=O)NC(C)(C)C`, the “activity change, negative = inhibition” value is -14.6% (inactive). In the case of `CN(C)CCOC(C)(c1ccccc1)c1ccccn1` (stereo not given), the “activity change, negative = inhibition” value is 2.64% (inactive). On the same count and under the same terms, in the case of `CC(=O)OCC(=O)[C@@]1(O)CC[C@H]2[C@@H]3CCC4=CC(=O)CC[C@]4(C)[C@H]3C(=O)C[C@@]21C` it was -0.252% (inactive); in that of `C[C@]12CC[C@@H]3c4ccc(O)cc4CC[C@H]3[C@@H]1CCC2=O`, 0.851% (inactive). For `CC(=O)c1ccc2c(c1)N(CCCN(C)C)c1ccccc1S2`, the “activity change, negative = inhibition” value is -4.61% (inactive). On to `C=Cc1c(C)c2cc3[nH]c(cc4nc(cc5nc(cc1[nH]2)C(C)=C5CCC(=O)O)C(CCC(=O)O)=C4C)c(C)c3C=C`, for which the “activity change, negative = inhibition” value was 30% (inactive). Regarding `CC(C)(C)[C@]1(O)CCN2C[C@H]3c4ccccc4CCc4cccc(c43)[C@@H]2C1`, the result was inactive. Regarding `CC(CN(C)C)CN1c2ccccc2CCc2ccccc21` (stereo not given), the “activity change, negative = inhibition” value is 1.07% (inactive).

As for `CCN(CC)CCOC(=O)C1(C2CCCCC2)CCCCC1`, the “activity change, negative = inhibition” value is 1.89% (inactive). For `CCN(CC)C(C)CN1c2ccccc2Sc2ccccc21` (stereo not given), the “activity change, negative = inhibition” value is -6.98% (inactive).

In the case of `C#CCN(C)Cc1ccccc1`, the “activity change, negative = inhibition” value is 1.51% (inactive).

With `CC1=C(CC(=O)O)c2cc(F)ccc2/C1=C\c1ccc(S(C)(=O)=O)cc1`, the “activity change, negative = inhibition” value is -2.77% (inactive). The same measure, in the same setting: in the case of `CN(C)CCCN1c2ccccc2CCc2ccccc21` it was -1.47% (inactive); in that of `Cc1cc(N)c2ccccc2[n+]1CCCCCCCCCC[n+]1c(C)cc(N)c2ccccc21`, -1.86% (inactive). As for `C[C@](N)(Cc1ccc(O)cc1)C(=O)O`, the “activity change, negative = inhibition” value is 2.55% (inactive). Same read-out and setting: to `CCN(CC)CCNC(=O)c1cc(Cl)c(N)cc1OC` belongs 1.2% (inactive); to `CN(C)CCC=C1c2ccccc2CCc2ccccc21`, -0.0381% (inactive); to `CC(C)C(=O)c1c(C(C)C)nn2ccccc12`, 3.76% (inactive). Same read-out and setting: in the case of `O=C1NC(=O)[C@@]2(CCOc3ccc(F)cc32)N1` it was 2.44% (inactive); in that of `CCCn1cnc2c1c(=O)n(CCCCC(C)=O)c(=O)n2C`, 1.92% (inactive); in that of `CC(C(O)c1ccc(O)cc1)N1CCC(Cc2ccccc2)CC1` (stereo not given), -1.1% (inactive). As to `CC(C)(C)c1onc(OCP(=O)(O)O)c1CC(N)C(=O)O` (stereo not given), the “activity change, negative = inhibition” value is 3.06% (inactive).

With `CNCCCC1c2ccccc2C=Cc2ccccc21`, the “activity change, negative = inhibition” value is 3.9% (inactive). Take `CC(C)c1c(C(=O)Nc2ccccc2)c(-c2ccccc2)c(-c2ccc(F)cc2)n1CC[C@@H](O)C[C@@H](O)CC(=O)O`: the “activity change, negative = inhibition” value is -10.6% (inactive). Turning to `Nc1cc(=O)[nH]c(N)n1`, the “activity change, negative = inhibition” value was 0.726% (inactive). Consider `Nc1ncnc2c1ncn2[C@@H]1O[C@H](CO)[C@@H](O)[C@H]1O`, for which the “activity change, negative = inhibition” value is 7.22% (inactive).

In the case of `NC(=O)c1ncn([C@@H]2O[C@H](CO)[C@@H](O)[C@H]2O)n1`, the “activity change, negative = inhibition” value was 3.21% (inactive). In the case of `COc1ccc(Cl)cc1C(=O)NCCc1ccc(S(=O)(=O)NC(=O)NC2CCCCC2)cc1`, the “activity change, negative = inhibition” value was -0.83% (inactive).
